A number with no mark means an inactive call. Calls of active or inactive are those of the source. No rule for the calls is given here.
Target: L-lactate dehydrogenase (Plasmodium falciparum (isolate CDC / Honduras)) (UniProt Q27743)
Experiment: PfLDH activity inhibition – cell lysate, 3D7 strain, counter-screen for P. falciparum growth inhibition project (AID 2304);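 also: 0% = vehicle and 100% = reference inhibitor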
Conditions: P. falciparum 3D7 crude extract, LDH APAD/NBT absorbance; at 2 µM; hits give high values

Sequence of L-lactate dehydrogenase (Plasmodium falciparum (isolate CDC / Honduras)) (Q27743 whole entry, looked up): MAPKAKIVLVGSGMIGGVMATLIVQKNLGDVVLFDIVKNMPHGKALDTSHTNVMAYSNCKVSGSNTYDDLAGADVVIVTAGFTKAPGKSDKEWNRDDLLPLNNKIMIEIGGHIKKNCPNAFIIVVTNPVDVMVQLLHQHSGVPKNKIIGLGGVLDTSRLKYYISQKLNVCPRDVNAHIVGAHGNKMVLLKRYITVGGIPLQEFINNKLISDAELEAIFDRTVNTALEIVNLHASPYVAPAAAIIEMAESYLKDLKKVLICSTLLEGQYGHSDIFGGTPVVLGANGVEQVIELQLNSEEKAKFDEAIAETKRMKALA

| SMILES | inhibition |
| --- | --- |
| Cc1cc(C2CCN(CCCCNC(=O)c3ccc(NC(=O)c4ccc(Cl)cc4)cc3)CC2)c(C)cc1OCc1ccncc1 | 6% |
| N#Cc1ccc(C=Cc2nccc3c2[nH]c2ccccc23)cc1 | 0% |
| Cc1ccc(F)cc1-c1cc(N2CCCN(C(=O)c3ccc(Br)o3)CC2)ncn1 | 0% |
| CS(=O)(=O)c1cc2c(Nc3ccc(N4CCOCC4)cc3)c(C(N)=O)cnc2cc1Br | -2% |
| Cc1ccc(Cn2ncc(N3CCC(N)CC3)c(Cl)c2=O)cc1NC(=O)Nc1ccc(-c2ccccc2)cc1 | -5% |
| COc1ccc(C=C2SC(=O)NC2=Nc2ccccc2)c(OC)c1 | -3% |
| Cc1nnsc1C(=O)Nc1ccc(-c2ccc(-c3nc4ccccc4[nH]3)s2)cc1 | 4% |
| C=CCc1cc(Br)ccc1OCCCON1C(N)=NC(N)=NC1(C)C | 2% |
| CCOc1c(OC)ccc2c1CCN(CCN1CCC(CNC(=O)c3ccc(-c4ccc(C(F)(F)F)cc4)cc3)CC1)C2 | 2% |
| C(=N\Nc1nccc2sc(-c3cccnc3)cc12)/c1ccncc1 | 7% |
| O=C(C=Cc1ccc(Cl)c(Cl)c1)NCCCCCN1CCCC(CCCNS(=O)(=O)c2ccc(Br)cc2)C1 (stereo not drawn) | -2% |
| COc1cc(OCCCN(C)Cc2ccc(OC)c(OC)c2)ccc1NC(=O)c1cccc2c(=O)c3cccc(F)c3[nH]c12 | -5% |
| Cc1ccc(NC(=O)NC2CCN(CCCCCNC(=O)[C@@H]3C[C@H]3c3ccc(Cl)c(Cl)c3)CC2)cc1 | 1% |
| CN(C)S(=O)(=O)c1cc(-c2ccc3nccc(-c4cccc(S(N)(=O)=O)c4)c3c2)cnc1N | -2% |
| O=S(=O)(c1cc(Cl)ccc1Cl)N1CCCCC(c2ccc(C(F)(F)F)cc2)=N1 | -1% |
| Oc1cccc(-c2nc(-c3ccccc3)c(-c3ccc(Oc4ccc(-c5[nH]c(-c6cccc(O)c6)nc5-c5ccccc5)cc4)cc3)[nH]2)c1 | 0% |

Test system: not listed separately
Experiment: inhibition of 3D7 malaria parasite growth – strain 3D7 (AID 2306);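 also: 0% = DMSO wells and 100% = chloroquine plus artemisinin control wells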
Conditions: P. falciparum 3D7 erythrocytic growth, LDH absorbance, 72 h; at 2 µM; hits give high values

| SMILES | growth inhibition |
| --- | --- |
| COc1cc(NC(=O)c2sc(-c3ccc(Cl)cc3)cc2NC(=O)c2cccc(N(C)C)c2)ccc1OCCN1CCCC1 | 99% (active) |
| O=C(Nc1ccc(F)c([N+](=O)[O-])c1)Nc1cc(C(F)(F)F)ccc1Cl | 101% (active) |
| COc1cc(CN2CCC(C(=O)Nc3ccc(-c4cccc(C)c4)cc3)CC2)ccc1O | 100% (active) |
| CN1CCN(c2ccnc3ccc(NC(=O)N(C)c4ccc(Cl)c(Cl)c4)cc23)CC1 | 100% (active) |
| CCCCc1ccc(C(=O)Nc2ccc3nc(N4CCN(C)CC4)cc(C)c3c2)cc1 | 90% (active) |
| Cc1cc2nc(/N=C(\N)NC(=O)NC3CCCCC3)nc(C)c2cc1C | 94% (active) |
| CC(C)N1CCN(C(CN2CCN(CCCOc3ccc(-c4ccccc4)cc3)CC2)c2ccc(F)cc2)CC1 (stereo not drawn) | 100% (active) |
| COc1cc2nc(N(C)C)nc(Nc3ccc(OCc4ccccc4)cc3)c2cc1OC | 100% (active) |
| COc1ccccc1-c1cc(C(=O)N2CCN(S(=O)(=O)c3ccc(C)cc3)CC2)[nH]n1 | 88% (active) |
| Cc1noc(C)c1-c1cccc(CNCc2cccc(-c3ccc(-c4nc5ccccc5[nH]4)s3)c2)c1 | 101% (active) |
| CNC(=O)NC1=NC(C)(C)N(OCc2ccc(Cl)c(Cl)c2)C(NC(=O)NC)=N1 | 99% (active) |
| CSC1=NC2(CC(c3cccc(C)c3)c3cc(Cl)c(O)cc3O2)CC(C)(C)N1 (stereo not drawn) | 100% (active) |
| Cc1ccc(F)c(OC2CCN(c3ccc(C(=O)NC4CC4)cn3)CC2)c1 | 92% (active) |
| Nc1cccc(CNCc2cccc(-c3ccc(-c4nc5ccc(C(F)(F)F)cc5[nH]4)cc3)c2)c1 | 101% (active) |
| CCCCCCCCn1ccc(=N)cc1 | 91% (active) |
| CC(C)N1CCCN(C(=O)C2CCN(c3ccc(C(=O)N4CCCC4)cn3)CC2)CC1 | 86% (active) |
| COc1ccc2nc(C)cc(Nc3ccc(Oc4ccc5ccccc5c4)c(Cl)c3)c2c1 | 102% (active) |
| CCOc1ccc2c(NN=Cc3cccc(Cl)c3)cc(C)nc2c1 | 93% (active) |
| Nc1nc(N)c2cc(Sc3ccc4ccccc4c3)ccc2n1 | 95% (active) |
| COC(=O)c1ccc2nc(-c3ccc(/C=C/C(=O)NC4CCN(Cc5ccccc5)CC4)cc3)[nH]c2c1 | 100% (active) |
| O=C(NC1CC1)c1cnc(N2CCC(OCc3ccccc3)CC2)c(Cl)c1 | 90% (active) |
| C[C@@H](COc1ccc(-c2ccccc2)cc1)CON1C(N)=NC(N)=NC1(C)C | 96% (active) |
